Screening results from PubChem.
Rows were chosen to be rich in hits. Some 1.6% of all compounds tested hit in one or more screens of this group.
PG9 Ab binder: binds the HIV-1 gp120 antibody PG9; 360,000 compounds, 0.43% hits; TR-FRET gp120-PG9 antibody binding; inhibition, % at 6.7 µM; in the data active = inhibition above about 8.5%
V-ATPase pHluor: yeast V-ATPase proton transport regulation by pHLuorin. S. cerevisiae, pHLuorin cytosolic pH fluorescence. response, % at 10 µM. 350,000 compounds, 0.37% hits. AID 504577; in the data active = response mostly above about 7.3%, no sharp cut-off; inactive = mostly below about 5.4%; also: actives read high
GC-B act: GC-B (human) receptor activation. P20594. HEK293-GC-B cells, CNP EC30, cGMP TR-FRET; 0% at EC30 CNP, 100% saturating CNP. activation, % at 10 µM. 370,000 compounds, 0.11% hits;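 active = activation at 10 µM reaching about 35% in either raw or pattern-adjusted values, limit read from the data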
NPR1 activator: GC-A (human) enzyme activation. P16066. HEK293 GC-A cells, cGMP TR-FRET, EC30 ANP; 0% at EC30 ANP, 100% saturating ANP. activation, % at 10 µM. 370,000 compounds, 0.14% hits. AID 1671463; in the data active = activation above about 40%
Rev-erbA mod: Rev-erb alpha (human) modulation; P20393; Rev-erbα–FITC-DNA binding, fluorescence polarization, 90 min; activity, % at 10 µM; 370,000 compounds, 0.79% hits; AID 1259318;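 active = activity above about 14%, limit read from the data; passing the limit was not always enough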;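 also: 0% = DMSO wells with 35 nM protein and 100% = DMSO wells with 750 nM protein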
NR1D1 mod conf: Rev-erb alpha (human) modulation, hit confirmation. shares compounds with Rev-erbA mod. Rev-erb alpha FITC-DNA binding, fluorescence polarization, 90 min. activation, % at 25 µM. 3,000 compounds, 61% hits. AID 1259319;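 active = activation at or above a set limit, or at least 3 SD above the negative control mean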;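 also: 0% = 35 nM protein with DMSO and 100% = 750 nM protein high control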
RORg DNA counter: RORgamma DNA-binding activity, dose-response counter-screen; purified RORgamma protein-FITC-DNA binding, fluorescence polarization; 910 compounds, 8% hits; shares compounds with Rev-erbA mod; IC50, µM; AID 1259320;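 active = Compounds whose fitted half-maximal concentration for disrupting protein-DNA binding is below 10 micromolar; the record names Rev-erb in its text, so the target is in doubt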
* = called active by the depositor.

For COc1ccc(-c2oc(=O)c3cc(OC)c(OC)cc3c2C#C[C@]2(O)CC[C@H]3[C@@H]4CCc5cc(OC)ccc5[C@H]4CC[C@@]32C)cc1 the results were PG9 Ab binder -0.5, V-ATPase pHluor -2.7, GC-B act 0.8, NPR1 activator 2.3, Rev-erbA mod 29.6* and NR1D1 mod conf 3.2.
Screening CC(=O)c1c(C)[nH]c(C(=O)Nc2cc(C)ccc2C)c1C returned PG9 Ab binder 0.4, V-ATPase pHluor 1.7, GC-B act -3.9, NPR1 activator -2.2 and Rev-erbA mod -2.0.
Screening Fc1ccccc1Oc1nc(-c2ccncc2)nc2ccccc12 returned PG9 Ab binder 0.1, V-ATPase pHluor -2.5, GC-B act -8.2, NPR1 activator -26.6, Rev-erbA mod 32.8* and NR1D1 mod conf 15.0.
Screening CCC(=O)Nc1sc(Cc2ccc3c(c2)OCO3)c(C)c1C(N)=O returned PG9 Ab binder -0.7, V-ATPase pHluor 9.8, GC-B act 12.7, NPR1 activator 10.3 and Rev-erbA mod -3.9.
CCOC(=O)[C@]12CCCC3=C1N(CCC3)C(=O)[C@@H](CC(=O)N1CCCCC1)C2 was read as GC-B act 5.0, NPR1 activator 3.3 and Rev-erbA mod 3.3.
`Cc1cccc(-c2cccc3c4c([nH]c23)[C@@H]2C[C@H](N(C)C(=O)c3cccc(Cl)c3)[C@H]([C@H](C)O)CN2CC4)c1` gave GC-B act -1.4, NPR1 activator -4.6 and Rev-erbA mod -1.8.
COc1ccc(S(=O)(=O)N2CCc3ccccc32)cc1NC(C)=O was read as PG9 Ab binder 1.0, V-ATPase pHluor 0.3, GC-B act -1.5, NPR1 activator -1.1 and Rev-erbA mod 5.6.
Screening O=C(CSc1ncnc2c1oc1ccccc12)Nc1nccs1 returned PG9 Ab binder -4.2, V-ATPase pHluor -1.1, GC-B act 0.5, NPR1 activator 22.8, Rev-erbA mod 31.6* and NR1D1 mod conf 25.1*.
`N#CCCN(CCC#N)S(=O)(=O)c1ccc(C(=O)Nc2nc(-c3ccccc3)c(C(=O)c3ccccc3)s2)cc1` gave PG9 Ab binder 0.9, V-ATPase pHluor 0.3, GC-B act -0.5, NPR1 activator -1.3, Rev-erbA mod 189.0*, NR1D1 mod conf 176.8* and RORg DNA counter 4.07*.
`Cn1c(=O)c(Nc2ccc(O)cc2)c2c3c(cccc31)C(=O)c1ccccc1-2` gave PG9 Ab binder -0.8, V-ATPase pHluor 2.4, GC-B act 14.6, NPR1 activator 17.6, Rev-erbA mod 174.6*, NR1D1 mod conf 157.2* and RORg DNA counter >40.
CC1=NN(c2ccccc2)C(=O)/C1=C\C=C1\N(C)c2ccccc2C1(C)C was read as PG9 Ab binder -3.0, V-ATPase pHluor -3.3, GC-B act 2.1, NPR1 activator 2.3, Rev-erbA mod 49.4*, NR1D1 mod conf 54.3* and RORg DNA counter >40.
For CSc1ccccc1-c1nnc(-c2ccc(Cl)c(Cl)c2)o1 the results were PG9 Ab binder 0.2, V-ATPase pHluor -3.2, GC-B act -5.7, NPR1 activator -3.5, Rev-erbA mod 46.6*, NR1D1 mod conf 51.0* and RORg DNA counter >40.
`CC1CCCCC1C(=O)N1CCC(Oc2cccnc2)CC1` (stereo unspecified) gave GC-B act 3.9, NPR1 activator 2.4 and Rev-erbA mod -4.7.
`CCC(=O)c1cc2c(cc1NC(=O)c1ccc(C)cc1)OCCO2` gave PG9 Ab binder -1.5, V-ATPase pHluor -5.3, GC-B act -3.0, NPR1 activator -6.7 and Rev-erbA mod 1.0.
`COc1ccc2c(/C=C/c3cc[n+](C)cc3)c[nH]c2c1` gave PG9 Ab binder -26.8, V-ATPase pHluor -3.0, GC-B act -24.7, NPR1 activator -26.4, Rev-erbA mod 45.7*, NR1D1 mod conf 31.2* and RORg DNA counter >40.
Screening C=CCn1c(=NC(=O)c2ccco2)sc2cc(C(=O)OC)ccc21 returned PG9 Ab binder 3.1, V-ATPase pHluor -1.4, GC-B act 15.6, NPR1 activator 9.0, Rev-erbA mod 27.6*, NR1D1 mod conf 34.8* and RORg DNA counter >40.
For COc1ccccc1-n1cnc2sc(-c3ccccc3)cc2c1=O the results were PG9 Ab binder 1.2, V-ATPase pHluor 3.0, GC-B act -1.9, NPR1 activator 3.4, Rev-erbA mod 20.5* and NR1D1 mod conf 5.3.
Screening Cc1ccc(CNC(=O)c2nnn(CC(=O)Nc3cccc(C)c3C)c2N)cc1 returned PG9 Ab binder -0.7, V-ATPase pHluor 0.1, GC-B act 5.0, NPR1 activator 0.2, Rev-erbA mod 27.2* and NR1D1 mod conf 22.1*.
For O=C(c1ccccc1)N1CC[C@H]2[C@H](CCCN2Cc2cc(F)cc(F)c2)C1 the results were GC-B act 2.0, NPR1 activator 2.8 and Rev-erbA mod -2.6.
For COC(=O)c1ccc2nc(-c3ccc(OC)c(OC)c3)c(Cc3ccccc3C(F)(F)F)n2c1 the results were PG9 Ab binder -2.0, GC-B act 25.0, NPR1 activator 17.4 and Rev-erbA mod -1.9.
Screening CS(=O)(=O)c1ccc(C(=O)OCC#CCSc2nnc(-c3cccc4ccccc34)o2)cc1 returned GC-B act -0.8, NPR1 activator -7.1 and Rev-erbA mod -8.7.
CCCn1c(N)c(C(=O)CSc2nc3ncc(Cl)cc3[nH]2)c(=O)n(C)c1=O was read as PG9 Ab binder 2.9, V-ATPase pHluor -4.5, GC-B act 2.8, NPR1 activator 11.2, Rev-erbA mod 65.7* and NR1D1 mod conf 17.0*.
`CC1(c2nnnn2-c2ccc3ccccc3c2)CSCC(=O)N1C1CC1` (stereo unspecified) gave GC-B act 3.3, NPR1 activator -3.5 and Rev-erbA mod 9.3.
For COc1ccc(C(=O)Nc2nc(-c3ccccc3)c(C(C)=O)s2)c(OC)c1 the results were PG9 Ab binder 1.7, V-ATPase pHluor -1.4, GC-B act -6.0, NPR1 activator 0.3, Rev-erbA mod 24.8* and NR1D1 mod conf 14.9.
For Fc1cccc(CNC2CCC23CCC(c2ccccc2)CC3)c1 (stereo unspecified) the results were GC-B act -8.2, NPR1 activator -3.5 and Rev-erbA mod 11.5.
O=C(COc1ccc2ccccc2c1)NNC(=O)Cc1cccc2ccccc12 was read as PG9 Ab binder 2.0, V-ATPase pHluor 2.3, GC-B act -9.4, NPR1 activator -7.1 and Rev-erbA mod -4.1.
COC(=O)[C@]12C[C@H](CC(=O)N3CCCC3)C(=O)N(Cc3ccc(Cl)cc3Cl)C1=C[C@H](C(C)(C)C)O[C@@H]2C was read as GC-B act -5.9, NPR1 activator -14.6 and Rev-erbA mod 1.3.
